Hits are enriched below; roughly 7.5% of the tested compounds scored in any of these assays.
SMN2 splice enh – qHTS Assay for Enhancers of SMN2 Splice Variant Expression | AID 1458, 2008 | HEK293 SMN2-luciferase splicing reporter, luminescence, 30-36 h | actives 2.8% (n = 210,000) | Potency, µM (series often up to 46.1 µM), for the others: top-dose activity change, positive = activation, usual class: activators; also: % of control where 0% means no effect; nearly all actives have a fitted effect of over 55% in size
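qHTS luciferase splicing reporter: luminescence rises when SMN2 exon 7 is included in transfected HEK293 cells. Compound exposure lasted 30-36 h at 37C, with 4.5 mM final sodium butyrate as control, followed by a ONE-Glo read.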
ELG1 genotoxic – qHTS screen for small molecules that induce genotoxicity in human embryonic kidney (HEK293T) cells expressing luciferase-tagged ELG1 | HEK293T ELG1-luciferase reporter, luminescence, 16 h | Potency, µM (highest dose often 46 µM), without a hit: at the highest dose activity change, positive = activation, actives largely listed as activators | actives 1.3% (n = 330,000) | AID 504466, 2011; also: % of control where 0% means no effect; nearly all actives have a fitted effect of over 60% in size
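Reporter readout depends on ELG1 protein level, which increases with genetic stress. After 16 hr compound exposure at 37 °C, luciferase activity was quantified using ONE-Glo.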
Rab9 promoter act – qHTS Assay for Rab9 Promoter Activators; Huh7 Rab9 promoter-luciferase reporter, luminescence, 24 h; Potency, µM (doses to about 9.22 µM), inactives show top-dose activation, negative = inhibition, usual class: activators; actives 2.8% (n = 320,000); also: % of control where 0% means no effect; nearly all actives have a fitted effect of over 60% in size
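Huh7 reporter line, Rab9 promoter upstream of luciferase. Compound exposure 24 h at 37 °C in reduced-serum medium with 10% FBS. Read-out: luminescence.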
KinaseGlo FLuc – Counterscreen for Luciferase (Kinase-Glo TM) Inhibition. actives 0.28% (n = 200,000). Potency, µM (series often up to 38.3 µM), inactives show at the highest dose activity change, negative = inhibition, usual class: inhibitors. AID 1379, 2008. Kinase-Glo luciferase, ATP luminescence, 8 min. Luciferin 4-monooxygenase (Photuris pensylvanica), Q27757; also: % is scaled to controls: 0 for no effect and ±100 for the full control effect; nearly all actives have a fitted effect of over 60% in size
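Compounds were added to a substrate mix at pH 7.2 (50 mM imidazole, 10 uM ATP, within the enzyme's linear range), followed by Kinase-Glo detection reagent; luminescence was measured after 8 minutes at ambient temperature.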
NPC1 prom act – qHTS Assay for NPC1 Promoter Activators; Huh7 NPC1 promoter luciferase reporter, 24 h; Potency, µM (titrated, usually from 9.22 µM), for the others: top-dose activation, usual class: activators; actives 2.4% (n = 320,000); also: % of control where 0% means no effect; nearly all actives have a fitted effect of over 60% in size
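Huh7 reporter cells (NPC1 promoter driving luciferase) are dosed with compound for 24 h at 37 °C, 5% CO2; luciferase detection reagent is then added and luminescence measured after 10 min at ambient temperature.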
FLuc modulator – qHTS profiling assay for firefly luciferase inhibitor/activator using purifed enzyme and Km concentrations of substrates (counterscreen for miR-21 project) | purified FLuc, Km substrates, luminescence inhibition | Potency, µM (top dose mostly 57.5 µM), for inactives: at the highest dose activity change, negative = inhibition, hits mostly inhibitors | actives 6.9% (n = 360,000);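 also: plate controls were vehicle for no effect and reference inhibitor for full effect; nearly all actives have a fitted effect of over 55% in size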
Target sequence (P08659 whole entry, looked up): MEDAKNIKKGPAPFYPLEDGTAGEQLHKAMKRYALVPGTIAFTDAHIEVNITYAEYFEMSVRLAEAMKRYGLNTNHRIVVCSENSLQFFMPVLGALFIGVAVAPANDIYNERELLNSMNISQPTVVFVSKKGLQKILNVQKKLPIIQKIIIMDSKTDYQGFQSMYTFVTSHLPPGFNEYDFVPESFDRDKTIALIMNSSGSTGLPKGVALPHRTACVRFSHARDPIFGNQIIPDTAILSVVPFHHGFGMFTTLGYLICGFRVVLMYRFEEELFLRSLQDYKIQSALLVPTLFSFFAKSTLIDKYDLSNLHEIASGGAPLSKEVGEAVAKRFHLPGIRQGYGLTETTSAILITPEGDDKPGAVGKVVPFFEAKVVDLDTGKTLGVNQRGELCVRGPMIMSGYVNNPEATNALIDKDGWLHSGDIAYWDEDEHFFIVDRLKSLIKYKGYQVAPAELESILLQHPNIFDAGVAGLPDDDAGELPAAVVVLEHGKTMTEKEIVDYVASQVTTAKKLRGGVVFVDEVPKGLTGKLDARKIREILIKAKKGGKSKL
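Purified P. pyralis luciferase, 10 nM final, with Km-level 10 uM D-luciferin and 10 uM ATP in 50 mM Tris acetate pH 7.5, 10 mM Mg acetate, 0.01% Tween-20, 0.05% BSA; 6-point qHTS titration about 60 µM downward; luminescence read.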
An asterisk follows results filed as active; ? = inconclusive; · = no result given; [ ] = dose if it differs, or a comment. Calls follow the shape of the dose curve; as a rule, active = well fitted curve in the direction sought with a large enough effect; inconclusive = small, poorly fitted or top-dose-only effect, or another doubt; inactive = no such curve, though single readings can be large; an effect the other way counts as inactive or inconclusive. Potency is read from the fitted curve at half-maximal effect.

SMILES	SMN2 splice enh	ELG1 genotoxic	Rab9 promoter act	KinaseGlo FLuc	NPC1 prom act	FLuc modulator
O=C(Nc1noc2ccccc12)c1cccc(F)c1	?	·	·	·	·	2.4µM*
O=c1[nH]c(N/N=C\c2ccc(F)cc2)nc2ccccc12	10µM*	?	1.3µM*	-5%	?	4.8µM*
C[N@+]1(CCC(=O)c2ccccc2)CC[C@H]2CC[C@H](C2)C1	-7%[9.22 µM]	·	·	0%[7.66 µM]	·	·
NS(=O)(=O)c1cccc(NC(=O)CCSc2ccccc2Cl)c1	?	?	?	-4%	?	17µM*
CCCC(=O)c1ccc(-c2ccccc2)cc1	?	?	0%	1%	6%	17µM*
CSc1ccccc1C(=O)NC1CCSc2ccccc21 (stereo not given)	·	1%	-1%	·	-6%	-4%
CSc1ncnc2c1cnn2-c1ccc(C)cc1C	-22%	12%	?	2%	22%	?
COc1cccc(NC(=O)Cn2cnc3c(oc4nc5c(cc43)CCCC5)c2=O)c1	·	?	-4%	·	-1%	-2%
CCN1C(=O)/C(=C/C=C2/CCCN2C)OC1=S	·	?	?	-7%	3.2µM*	?
Cc1ccc(NC(=O)c2ccc(CSc3ccccn3)cc2)c(O)c1	·	0%	11%	·	12%	24µM*
CCCc1cc(=O)[nH]c(SCC(=O)Nc2ccc(Br)cc2Br)n1	15%	0%	-2%	2%	-6%	?
COc1ccc(OC)c(NC(=O)NCc2cccnc2)c1	·	0%	3%	·	-3%	5%
COc1ccc(CNC(=O)COC(=O)CN2C(=O)NC3(CCCC3)C2=O)cc1	·	4%	-3%	·	-4%	-3%
CC1=C(c2ccc(C)c(C)c2)S(=O)(=O)N(Cc2ccc(C(=O)NCc3ccccc3F)cc2)C1=O	3%	·	·	·	·	-4%
O=[N+]([O-])c1cc(-c2ccc(C(=S)N3CCOCC3)o2)ccc1Cl	26%	15%	8%	1%	-10%	15µM*
N#Cc1c(/N=C/c2cc3ccccc3s2)sc2c1CCC2	10µM*	?	1.4µM*	-2%	1.4µM*	?
CCOC(=O)/C(C#N)=C1\SS/C(=C(/C#N)C(=O)OCC)S1	·	-2%	0%	·	-6%	?
Oc1ccc(O)c(-c2cnns2)c1	9%	-1%	-6%	-1%	-14%	8.5µM*
O=C(Nc1ccc(Cl)cc1)Nc1ccon1	·	3%	6%	·	-22%	?
CCN(CC)c1nn2c(=O)c(C(=O)NCCc3ccccc3C)cnc2s1	·	·	·	·	·	-13%
O=c1c2ccccc2nc2sc(Nc3cccc4ccccc34)nn12	·	·	·	·	·	2%
Fc1ccc(/C=N/Nc2ncnc3nc[nH]c23)cc1F	?	21µM*	28%	-27%	30%	?
CCn1cc(C(=O)NCc2ccc(Cl)cc2)c(=O)c2cc(S(=O)(=O)N(C)C3CCCCC3)ccc21	-1%	·	·	·	·	-7%
CC(=O)c1c(C)[nH]c(C(=O)OCC(=O)Nc2ccccc2Cl)c1C	·	-1%	-9%	0%	-5%	-11%
O=[N+]([O-])c1nn(-c2ccc3c(c2)OCCO3)n(O)c1=Nc1ccccc1	-109%	-4%	-38%	-1%	-18%	12µM*
SMILES	SMN2 splice enh	ELG1 genotoxic	Rab9 promoter act	KinaseGlo FLuc	NPC1 prom act	FLuc modulator
CC(C)(C)c1ccc(C(=O)NCC(=O)OCC(=O)Nc2nc(-c3ccc(F)cc3)cs2)cc1	17%	8%	18%	0%	16%	13µM*
Cc1nn(Cc2c(F)c(F)c(F)c(F)c2F)c(C)c1NC(=O)c1nn(C)c(C)c1Br	·	-7%	14%	·	-1%	-1%
O=C(Cc1c(F)cccc1Cl)Nc1ccncc1	-36%	-7%	-4%	-3%	-2%	3%
Cc1ccc(Cl)cc1-n1ncc2c(Nc3ccc4c(c3)OCCO4)ncnc21	·	·	·	·	·	11µM*
Cc1nnc(SCC(=O)Nc2cccc(S(=O)(=O)NC3=NCCCCC3)c2)n1Cc1ccccc1	-1%	0%	-1%	1%	-2%	-3%
O=C(NC1CC(=O)N(c2cccc(F)c2)C1)c1cc2ccccc2o1 (stereo not given)	·	·	·	·	·	4%
CC(C)C(=O)Nc1cccc(NC(=O)c2cccc(F)c2)c1	3%	-5%	5%	-1%	1%	1%
Cc1ccc(Nc2nc(-c3cccnc3)cs2)cc1Cl	·	21µM*	?	·	25%	4.8µM*
Cc1csc(N/N=C/c2ccc([N+](=O)[O-])cc2)n1	·	10%	2.8µM*	·	?	?
O=C(NC(=S)Nc1ccc(N2CCOCC2)cc1)c1ccco1	16µM*	?	?	-11%	2.8µM*	?
O=C(C[C@@H](C(=O)O)N1CCOCC1)c1ccccc1	-9%[9.22 µM]	·	·	-1%[7.66 µM]	·	·
Cc1cc(C(=O)CSc2nnc(Nc3ccccc3)s2)c(C)n1CC1CCCO1 (stereo not given)	-20%	-4%	12%	1%	3%	11µM*
O=C(Nc1cccc(Cl)c1N1CCCCC1)c1ccc2c(c1)OCCO2	17%	0%	2%	1%	-6%	3%
CCn1ccc2cc(S(=O)(=O)N3CCC(C(=O)NCCOC)CC3)ccc21	·	·	·	·	·	4%
Cc1ccsc1/C=C1\CCc2ccccc2C1=O	10µM*	?	0.79µM*	10µM*	?	0.19µM*
CCNc1nc(N)nc(-c2cc(Cl)ccc2O)n1	11µM*	?	1.3µM*	-1%	4µM*	1.7µM*
COc1ccc(C(=O)NC(=S)NCCc2ccccc2)cc1	28%	13%	22%	1%	5%	?
COC(=O)c1cc(-c2ccc(OC)cc2)nc2nc(SC)[nH]c(=O)c12	·	1%	-1%	·	-5%	5.4µM*
O=c1[nH][nH]c2c(N=Cc3ccccc3O)ccc(F)c12	·	-6%	-8%	·	0%	19µM*
CC(Nc1ccc2c(c1)OCCO2)C(=O)N1c2ccccc2CC1C (stereo not given)	-16%	5%	-7%	-1%	3%	-9%
COc1cccc(NC(=O)c2ccccc2-c2nc(-c3ccccc3)no2)c1	-13%	6%	-1%	-4%	0%	?

Screening data (PubChem BioAssay)
